{
  "source": "the supplement of paper PMC8877412",
  "note": "Where a name gives a salt, the structure may show the parent alone. ± gives the uncertainty stated by the source.",
  "data": [
    {"test_system": "NCC-PMP1-C1", "experiment": "cell viability relative to DMSO control; higher = less growth inhibition", "conditions": "10 µM; 72 h", "description": "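NCC-PMP1-C1 pseudomyxoma peritonei cells were seeded in 384-well plates coated with Matrigel and MEF (1e4 cells). Viability was read after 72 h by CCK-8 and expressed as % of the DMSO control, mean ± SD of duplicates.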", "units": {"cell viability": "%"}, "values": [
      {"smiles": "O=C(O)CCCc1ccc(N(CCCl)CCCl)cc1", "note": "[Chloroambucil]", "cell viability": "87 ± 20"},
      {"smiles": "C=CCN1CC[C@]23c4c5ccc(O)c4O[C@H]2C(=O)CC[C@@]3(O)[C@H]1C5", "note": "[Naloxone HCl]", "cell viability": "1.93 ± 1.3"},
      {"smiles": "O=C1C2CCN(CC2)C1(CO)CO", "cell viability": "78.8 ± 3.1"},
      {"smiles": "COCC1(CO)C(=O)C2CCN1CC2", "note": "(centres undefined)", "cell viability": "115 ± 8.3"},
      {"smiles": "N.N.[Cl][Pt][Cl]", "note": "[Cisplatin]", "cell viability": "102 ± 3.3"},
      {"smiles": "C/C=C(\\C)C(=O)N[C@@H](c1ccccc1)[C@@H](O)C(=O)O[C@H]1C[C@@]2(O)[C@@H](OC(=O)c3ccccc3)[C@@H]3[C@]4(OC(C)=O)CO[C@@H]4C[C@H](O)[C@@]3(C)C(=O)[C@H](OC(C)=O)C(=C1C)C2(C)C", "note": "[Cephalomannine]", "cell viability": "74.9 ± 6.8"},
      {"smiles": "NCCCNCCSP(=O)(O)O", "note": "[Amifostine]", "cell viability": "95.3 ± 16"},
      {"smiles": "Cc1c(N)nc(C(CC(N)=O)NCC(N)C(N)=O)nc1C(=O)NC(C(=O)NC(C)C(O)C(C)C(=O)NC(C(=O)NCCc1nc(-c2nc(C(=O)NCCC[S+](C)C)cs2)cs1)C(C)O)C(O[C@@H]1O[C@@H](CO)[C@@H](O)[C@H](O)[C@@H]1O[C@H]1O[C@H](CO)[C@@H](O)[C@H](OC(N)=O)[C@@H]1O)c1cnc[nH]1", "note": "(some centres undefined) [Bleomycin Sulfate]", "cell viability": "80.5 ± 1.4"},
      {"smiles": "CC[C@@]1(O)C(=O)OCc2c1cc1n(c2=O)Cc2cc3ccccc3nc2-1", "note": "[Camptothecin]", "cell viability": "82.2 ± 14"},
      {"smiles": "C=C1C[C@@H]2[C@H](CC[C@]3(C)C(=O)CC[C@@H]23)[C@@]2(C)C=CC(=O)C=C12", "note": "[Exemestane]", "cell viability": "138 ± 5.7"},
      {"smiles": "O=P1(NCCCl)OCCCN1CCCl", "note": "(centres undefined) [Ifosfamide]", "cell viability": "106.5 ± 0.13"},
      {"smiles": "CC(=O)OC12COC1CC(O)C1(C)C(=O)C(O)C3=C(C)C(O)CC(O)(C(OC(=O)c4ccccc4)C21)C3(C)C", "note": "(centres undefined) [10-Deacetylbaccatin-III]", "cell viability": "94.7 ± 12"},
      {"smiles": "Cn1c(CCCC(=O)O)nc2cc(N(CCCl)CCCl)ccc21", "note": "[Bendamustine HCl]", "cell viability": "127 ± 6"},
      {"smiles": "O=P1(N(CCCl)CCCl)NCCCO1", "note": "(centres undefined) [Cyclophosphamide Monohydrate]", "cell viability": "107 ± 9.1"}
    ]}
  ]
}
